The values below come from PubChem BioAssay (EPA / NIEHS).

SMILES strings stand for the structures. Inconclusive results are not listed. Activity calls are given as the source filed them. How the source made its calls: active means hit-call score of the fitted dose curve at least 0.9, where 1 is the maximum; inconclusive means response in the unintended direction; inactive means score below 0.9.

Sequence of Hepatocyte nuclear factor 4-alpha (Homo sapiens) (P41235 whole entry, looked up): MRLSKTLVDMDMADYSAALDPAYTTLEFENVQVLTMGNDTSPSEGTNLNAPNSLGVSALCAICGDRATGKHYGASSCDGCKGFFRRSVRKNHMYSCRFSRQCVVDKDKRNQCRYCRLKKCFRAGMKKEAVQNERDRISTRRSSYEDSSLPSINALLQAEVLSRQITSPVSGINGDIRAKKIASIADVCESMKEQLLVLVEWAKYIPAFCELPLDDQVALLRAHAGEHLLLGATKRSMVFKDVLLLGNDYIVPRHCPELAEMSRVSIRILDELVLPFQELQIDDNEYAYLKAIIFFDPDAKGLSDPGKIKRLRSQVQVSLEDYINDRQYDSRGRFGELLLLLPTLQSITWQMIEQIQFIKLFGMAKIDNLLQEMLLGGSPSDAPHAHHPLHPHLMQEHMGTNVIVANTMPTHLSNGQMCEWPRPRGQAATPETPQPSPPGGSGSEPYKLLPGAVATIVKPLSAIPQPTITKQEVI

The first experiment has as its target Hepatocyte nuclear factor 4-alpha (Homo sapiens) (UniProt P41235). As to the kind of experiment: ATG_HNF4a_TRANS: Attagene TRANS-FACTORIAL HepG2 Assay for human Hepatocyte Nuclear Factor 4 alpha (HNF4a) (AID 2282982). The conditions noted are these: HepG2 HNF4a transactivation reporter, mRNA readout. In short, it runs like this:
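Multiplexed reporter assay: transfected HepG2, 24 h exposure, total RNA → oligo(dT) RT → PCR → 6-FAM extension → HpaI digest → CE fluorescence. DMSO = negative control.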
Consider `CCCCCCCCCCCC(=O)Cl`, for which the compound was classed as inactive.
For `O=C(Cl)c1ccc(Cl)cc1Cl`, the call was inactive.
As to `OCCCc1cccnc1`, the call was inactive.
Same read-out and setting: next, `CCc1ccc(C)nc1`: “inactive”; `CCN=C1C=CC(=C(c2ccc(N(CC)CC)cc2)c2ccc(N(CC)CC)cc2)c2ccccc21`: “inactive”; `CCOC(OCC)OCC`: “inactive”.
For the compound `CCc1cc(Cc2cc(CC)c(N)c(CC)c2)cc(CC)c1N`, the compound was classed as inactive.
Turning to `Oc1ccc(C2(c3ccc(O)c(C4CCCCC4)c3)CCCCC2)cc1C1CCCCC1`, the compound was classed as inactive.
The same measure, in the same setting: the result for `Cc1ccc(O)cn1` reads “inactive”; that for `CSc1ccc(Cl)cc1`, “inactive”.
Same read-out and setting: the result for `CCCCC(CC)COC(=O)c1ccc(N(C)C)cc1` (stereo not given) reads “inactive”; that for `CCC/C=C/CO`, “inactive”.

System in a further experiment: not listed separately
The experiment can be described thus: ATG_M_06_TRANS: Attagene TRANS-FACTORIAL HepG2 Assay for M06 Transcription Factor (Internal Marker) (AID 2282983).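 Further: reporter transcript level by RT-PCR then capillary electrophoresis fluorescence.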 The conditions noted are these: HepG2 Attagene TRANS M06 internal marker reporter. In short, it runs like this: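 mRNA levels of a reporter transcript, quantified as FAM fluorescence on capillary electrophoresis, served as readout. HepG2 cells expressing exogenous GAL4-chimera reporter constructs were exposed for 24 h. Gain of signal over DMSO was evaluated.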
For the compound `CCCCCCCCCCCC(=O)Cl`, the compound was called inactive.
Take `O=C(Cl)c1ccc(Cl)cc1Cl`: the result was inactive.
On to `OCCCc1cccnc1`, for which the outcome was inactive.
On the same count and under the same terms, the result for `CCc1ccc(C)nc1` reads “inactive”; that for `CCCCCCCCCCCCC[N+](C)(C)Cc1ccccc1`, “inactive”.
The same measure, in the same setting: next, `OC(O)C(F)(F)C(F)(F)F`: “inactive”.
Still for that read-out and setting: next, `NCC(F)(F)C(F)(F)C(F)(F)C(F)(F)C(F)(F)C(F)(F)C(F)(F)C(F)(F)F`: “inactive”.
As to `OCC(O)CC(F)(F)C(F)(F)C(F)(F)C(F)(F)F` (stereo not given), the call was inactive.
Take `CCCCCC/C=C/CCCCCCCC(=O)O`: the result was inactive.
Take `C=CC(=O)OCCC(F)(F)C(F)(F)C(F)(F)C(F)(F)F`: the compound was classed as inactive.
The same measure, in the same setting: the result for `C=CCOC(=O)CC(C)C` reads “inactive”; that for `CCN(CC)c1ccc2c(c1)Oc1cc(N(CC)CC)ccc1C21OC(=O)c2ccccc21`, “inactive”.
Consider `O=C(O)C(F)(F)C(F)(F)C(F)(F)C(F)(F)C(F)(F)C(F)(F)C(F)F`, for which the compound was classed as inactive.
On the same count and under the same terms, the result for `CCOC(OCC)OCC` reads “inactive”.
Still for that read-out and setting: next, `C=CC(=O)OCC(F)(F)C(F)(F)C(F)(F)C(F)(F)C(F)(F)C(F)(F)C(F)(F)C(F)F`: “inactive”; `CC1CCCCC1`: “inactive”.
As for `CCc1cc(Cc2cc(CC)c(N)c(CC)c2)cc(CC)c1N`, the compound was called inactive.
Consider `Oc1ccc(C2(c3ccc(O)c(C4CCCCC4)c3)CCCCC2)cc1C1CCCCC1`, for which the call was inactive.
`CSc1ccc(Cl)cc1`: the call was inactive.
For the compound `CCCCC(CC)COC(=O)c1ccc(N(C)C)cc1` (stereo not given), the result was inactive.
`CCN=c1cc2oc3cc(NCC)c(C)cc3c(-c3ccccc3C(=O)OCC)c-2cc1C`: the outcome was inactive.

System in a further experiment: not listed separately
The experiment can be described thus: ATG_M_32_TRANS: Attagene TRANS-FACTORIAL HepG2 Assay for M32 Transcription Factor (Internal Marker) (AID 2282984).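 Further: transcript level of a background control reporter unit measured by RT-PCR and capillary electrophoresis.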 The settings on record: HepG2 Attagene TRANS M32 internal marker reporter. In short, it runs like this:
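Cell-based TRANS-format assay in HepG2: exogenous chimeric GAL4 reporter units transiently expressed, compounds applied 24 h. Reporter mRNA detected by RT-PCR plus capillary electrophoresis; this readout is an internal background marker.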
With `CCCCOC(=O)C(C)O` (stereo not given), the result was inactive.
As to `CCCCCCCCCCCC(=O)Cl`, the call was inactive.
For `c1ccc(C[P+](c2ccccc2)(c2ccccc2)c2ccccc2)cc1`, the compound was called inactive.
As for `O=C(Cl)c1ccc(Cl)cc1Cl`, the outcome was inactive.
As to `O=S(=O)(O)CCC(F)(F)C(F)(F)C(F)(F)C(F)(F)C(F)(F)C(F)(F)C(F)(F)C(F)(F)F`, the result was inactive.
The same measure, in the same setting: next, `OCCCc1cccnc1`: “inactive”.
Still for that read-out and setting: the result for `CC(C)CCCC(C)CCO` (stereo not given) reads “inactive”; that for `CCc1ccc(C)nc1`, “inactive”.
As for `CC(C)C(=O)OCc1ccccc1`, the result was inactive.
Same read-out and setting: next, `CCCCCCCCCCCCC[N+](C)(C)Cc1ccccc1`: “inactive”.
The same measure, in the same setting: the result for `COC(=O)c1ccc(C=O)cc1` reads “inactive”; that for `NCC(F)(F)C(F)(F)C(F)(F)C(F)(F)C(F)(F)C(F)(F)C(F)(F)C(F)(F)F`, “inactive”.
Same read-out and setting: next, `O=C(O)CCC(F)(F)C(F)(F)C(F)(F)C(F)(F)C(F)(F)C(F)(F)C(F)(F)F`: “inactive”; `CCCCCC/C=C/CCCCCCCC(=O)O`: “inactive”.
As to `C=CC(=O)OCCC(F)(F)C(F)(F)C(F)(F)C(F)(F)F`, the result was inactive.
`O=C(O)C(F)(F)C(F)(F)C(F)(F)OC(F)(C(F)(F)F)C(F)(F)F`: the compound was called inactive.
Same read-out and setting: next, `C=CCOC(=O)CC(C)C`: “inactive”.
The same measure, in the same setting: the result for `CCN(CC)c1ccc2c(c1)Oc1cc(N(CC)CC)ccc1C21OC(=O)c2ccccc21` reads “inactive”; that for `CCOCOCC`, “inactive”.
For `COc1ccccc1C=O`, the result was inactive.
As to `CCc1cccc(C)c1N(C(=O)C(=O)O)C(C)COC` (stereo not given), the result was inactive.
Still for that read-out and setting: next, `O=C(O)C(F)(F)C(F)(F)C(F)(F)C(F)(F)C(F)(F)C(F)(F)C(F)F`: “inactive”; `CCOC(OCC)OCC`: “inactive”; `C=CC(=O)OCC(F)(F)C(F)(F)C(F)(F)C(F)(F)C(F)(F)C(F)(F)C(F)(F)C(F)F`: “inactive”.
Turning to `CC1CCCCC1`, the call was inactive.
Turning to `CCc1cc(Cc2cc(CC)c(N)c(CC)c2)cc(CC)c1N`, the call was inactive.
On the same count and under the same terms, the result for `Oc1ccc(C2(c3ccc(O)c(C4CCCCC4)c3)CCCCC2)cc1C1CCCCC1` reads “inactive”; that for `Cc1ccc(O)cn1`, “inactive”.
The same measure, in the same setting: next, `CCCCC(CC)COC(=O)c1ccc(N(C)C)cc1` (stereo not given): “inactive”; `CCN=c1cc2oc3cc(NCC)c(C)cc3c(-c3ccccc3C(=O)OCC)c-2cc1C`: “inactive”.
On the same count and under the same terms, next, `CCC/C=C/CO`: “inactive”.

The next experiment deals with Nuclear receptor subfamily 4 group A member 2 (Homo sapiens) (UniProt P43354). The experiment can be described thus: ATG_NURR1_TRANS: Attagene TRANS-FACTORIAL HepG2 Assay for human Nuclear Receptor Related Protein 1 (NURR1) (AID 2282985). The settings on record: HepG2 Attagene TRANS reporter, mRNA readout. In short, it runs like this: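 Measures transcriptional activation by an exogenous NR-Gal4 chimera in transfected HepG2 liver cells. After 24 h, reporter RNA is reverse-transcribed, amplified and resolved by capillary electrophoresis; DMSO defines baseline.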
Sequence of Nuclear receptor subfamily 4 group A member 2 (Homo sapiens) (P43354 whole entry, looked up, the tested form may be a part): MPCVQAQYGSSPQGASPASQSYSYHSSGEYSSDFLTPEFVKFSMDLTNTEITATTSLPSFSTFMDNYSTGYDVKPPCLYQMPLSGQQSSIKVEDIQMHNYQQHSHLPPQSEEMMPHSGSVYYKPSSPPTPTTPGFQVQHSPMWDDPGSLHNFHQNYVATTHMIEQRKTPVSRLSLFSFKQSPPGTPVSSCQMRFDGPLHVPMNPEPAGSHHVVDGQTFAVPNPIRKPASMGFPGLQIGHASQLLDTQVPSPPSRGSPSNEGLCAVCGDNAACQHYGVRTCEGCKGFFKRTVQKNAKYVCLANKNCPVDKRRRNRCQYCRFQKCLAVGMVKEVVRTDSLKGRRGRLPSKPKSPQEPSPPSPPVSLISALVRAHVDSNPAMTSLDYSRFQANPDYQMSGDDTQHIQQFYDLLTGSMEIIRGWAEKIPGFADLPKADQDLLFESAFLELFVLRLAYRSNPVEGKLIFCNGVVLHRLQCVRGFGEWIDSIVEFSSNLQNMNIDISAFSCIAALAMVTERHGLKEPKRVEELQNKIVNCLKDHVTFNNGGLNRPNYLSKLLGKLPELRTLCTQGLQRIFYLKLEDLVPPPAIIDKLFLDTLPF
On to `CCCCCCCCCCCC(=O)Cl`, for which the half-maximal activity concentration (AC50) (commonly the concentration at which the activity in the assay is half-maximal) was 67.6 µM (active).
With `c1ccc(C[P+](c2ccccc2)(c2ccccc2)c2ccccc2)cc1`, the result was inactive.
As to `O=C(Cl)c1ccc(Cl)cc1Cl`, the outcome was inactive.
The same measure, in the same setting: next, `O=S(=O)(O)CCC(F)(F)C(F)(F)C(F)(F)C(F)(F)C(F)(F)C(F)(F)C(F)(F)C(F)(F)F`: “inactive”; `OCCCc1cccnc1`: “inactive”; `CC(C)CCCC(C)CCO` (stereo not given): “inactive”.
In the case of `OC(O)C(F)(F)C(F)(F)F`, the result was inactive.
Same read-out and setting: next, `NCC(F)(F)C(F)(F)C(F)(F)C(F)(F)C(F)(F)C(F)(F)C(F)(F)C(F)(F)F`: “inactive”; `O=C(O)CCC(F)(F)C(F)(F)C(F)(F)C(F)(F)C(F)(F)C(F)(F)C(F)(F)F`: “inactive”.
Turning to `CCCCCC/C=C/CCCCCCCC(=O)O`, the AC50 was 67.1 µM (active).
Turning to `C=CC(=O)OCCC(F)(F)C(F)(F)C(F)(F)C(F)(F)F`, the call was inactive.
Still for that read-out and setting: next, `O=C(O)C(F)(F)C(F)(F)C(F)(F)OC(F)(C(F)(F)F)C(F)(F)F`: “inactive”; `CCOCOCC`: “inactive”.
As for `COc1ccccc1C=O`, the outcome was inactive.
For `O=C(O)C(F)(F)C(F)(F)C(F)(F)C(F)(F)C(F)(F)C(F)(F)C(F)F`, the result was inactive.
The same measure, in the same setting: next, `CCOC(OCC)OCC`: “inactive”; `C=CC(=O)OCC(F)(F)C(F)(F)C(F)(F)C(F)(F)C(F)(F)C(F)(F)C(F)(F)C(F)F`: “inactive”.
`CCc1cc(Cc2cc(CC)c(N)c(CC)c2)cc(CC)c1N`: the outcome was inactive.
On the same count and under the same terms, next, `Cc1ccc(O)cn1`: “inactive”; `CCCCC(CC)COC(=O)c1ccc(N(C)C)cc1` (stereo not given): “inactive”.
Same read-out and setting: next, `CCC/C=C/CO`: “inactive”.
